Rows were chosen to be rich in hits. Some 2.9% of all compounds tested hit in one or more screens of this group.
IP6K1 inh – IP6K1 kinase inhibition; Q92551; IP6K1 kinase, ADP-Glo luminescence, 2 h; hits give low values; activity change, % (series mostly up to about 58 µM); 140,000 compounds, 0.81% hits; AID 1645851; in the data active = activity change below about -25%; note: % is set by controls: 0 for no effect and ±100 for the full control effect
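ADP-Glo luminescence measures ADP made by human IP6K1 during a 2 h RT reaction with ATP/IP6 (mix at 1.3 mM/130 uM); top library doses 57.5 and 19.1 uM final.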
SNCA viab count – reduces viability of HEK-293 SNCA reporter cells; HEK-293-SNCA-luc viability, GF-AFC fluorescence, 24 h; Potency, µM (series often up to 57.1 µM), for inactives: top-dose activity change, negative = cytotoxicity, actives largely listed as cytotoxic; 150,000 compounds, 0.12% hits;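 note: potency is the fitted concentration of half-maximal effect; 0% = DMSO-treated cells and -100% = medium-only wells without cells; nearly all actives have a fitted effect of over 30% in size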
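Cytotoxicity counterscreen: after 24 h compound treatment of genome-edited SNCA-luciferase HEK-293 cells, live-cell protease substrate GF-AFC read by fluorescence after 30 min; activity scaled between DMSO (0%) and medium-only (-100%), curves Hill-fitted.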
SNCA expr inh – reduces expression of the alpha-synuclein gene; HEK-293 SNCA-luciferase knock-in, luminescence, 24 h; Potency, µM (highest dose often 57.2 µM), inactives show top-dose activity change, negative = inhibition, hits mostly inhibitors; 140,000 compounds, 0.17% hits;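 note: potency is the fitted concentration of half-maximal effect; plate controls were DMSO cells for no effect and cell-free wells for full effect; nearly all actives have a fitted effect of over 45% in size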
KDM5B inh – inhibitors of human KDM5B histone demethylase; Q9UGL1; KDM5B demethylase, FDH-coupled NADH fluorescence (FDH is formaldehyde dehydrogenase); Potency, µM (doses to about 57.7 µM), most hits filed as inhibitors; 220,000 compounds, 2.6% hits; note: potency is the fitted concentration of half-maximal effect; 0% is about no effect; nearly all actives have a fitted effect of over 70% in size
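Compound dilutions met 200 nM (final) KDM5BΔAP for 10 min at room temperature before substrate addition. The substrate mix held 12.5 µM H3K4me3 with cofactors 25 µM α-ketoglutarate and 50 µM Fe²⁺. NADH signal gain over 30 min defined activity.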
Starred values were filed as active, the others as inactive; i = inactive; ? = inconclusive; . = not tested or not shown; [ ] = another dose, or the depositor's remark. Unless noted, calls come from the whole dose curve; as a rule, active = well fitted curve in the direction sought with a large enough effect; inconclusive = small, poorly fitted or top-dose-only effect, or another doubt; inactive = no such curve, though single readings can be large; an effect the other way counts as inactive or inconclusive.

SMILES	IP6K1 inh	SNCA viab count	SNCA expr inh	KDM5B inh
CCOC(=O)CCCOc1cccn2c(=O)c(-c3cc(C)n(-c4ccccc4)n3)c(C)nc12	-4.4	10.1%	-7.6%	25.1µM*
CNCc1cc(Br)c(OCc2ccccc2)c(OC)c1	.	.	.	i
O=C1CC(c2noc(-c3ccc(F)cc3)n2)CN1c1ccc(Cl)cc1 (centres undefined)	15.3	10.7%	31.5%	?
CN1CCC2(C1)CN(Cc1ccccc1)c1ccc(C(=O)NCC[S+](C)(=O)[O-])cc12 (centres undefined)	-3.9	10.3%[87.6 µM]	-5.9%[87.6 µM]	35.5µM*
CCCc1noc(-c2cccn3c(CNC(=O)c4ccccc4C)nnc23)n1	3.1	0.7%	-19.7%	12.6µM*
CC(=O)Nc1cc(-c2cn(C)c(=O)n3cc(CN4CC[S+](=O)([O-])CC4)nc23)ccn1	-12.9	-3.2%[87.6 µM]	2.7%[87.6 µM]	35.5µM*
Cc1ccccc1NC(=O)CCNc1c(-c2ccc(F)cc2)nc2cnccn12	-0.8	-0.2%	-10.3%	25.1µM*
O=C(NC1CCN(c2ccc3nnc(-c4ccccc4)n3n2)C1)C1CC1 (centres undefined)	-5.7	.	.	.
O=C(CNC(=O)c1ccc(-c2cccc(C(F)(F)F)c2)cc1)NCCc1ccc(F)cc1	3.8	-3.4%[12.5 µM]	-8.8%	.
CNC(=O)CCNc1c(-c2cccc(F)c2)nc2cnccn12	21.9	?	14.2%	28.2µM*
c1cc(-c2noc([C@@H]3CCCN3Cc3ncc[nH]3)n2)cc(N2CCCC2)n1	17.0	0.8%[87.6 µM]	26.4%[87.6 µM]	39.8µM*
O=C(c1n[nH]c2c1CCCCCC2)N1CCc2c(nc3cc(-c4ccccc4)[nH]n3c2=O)C1	53.9	12.0%	-0.8%	?
Cc1ccccc1-c1nc(N2CCOCC2)cc2c1CN(Cc1ccccc1)C2=O	9.8	-26.8%[87.6 µM]	?	31.6µM*
CC(C)c1ccc(CC(=O)N2CCCc3ncc(C(=O)Nc4ccccn4)cc32)cc1	-0.7	?	-5.7%[87.6 µM]	i
CO[C@@H]1COCC[C@H]1NC1CCN(c2ncc3ccc(F)cc3n2)CC1	5.8	-8.6%	27.6%	28.2µM*
O=C(NC1CCCc2c1[nH]c1ccccc21)c1n[nH]c2c1CCC2 (centres undefined)	-13.2	-3.1%	41.2%	?
COc1ccccc1Nc1ccnc(N2CCC(C(=O)NCc3ccc(F)cc3)CC2)n1	10.2	-2.2%	3.1%	.
CCCC(=O)N1Cc2ccccc2CC2(CCCCN2Cc2ccncc2)C1 (centres undefined)	-8.9	-12.2%	-2.3%	?
CN1CCC2(C1)CN(CC1CC1)c1ccc(C(=O)NC3CCC3)cc12 (centres undefined)	5.9	7.5%[87.6 µM]	-12.8%[87.6 µM]	35.5µM*
CCOCC(=O)N1CCC2(CC1)NCCc1c2[nH]c2ccc(OC)cc12	0.1	-3.5%[12.5 µM]	17.8%	15.8µM*
O=C1c2cc(N3CCOCC3)nc(-c3cccnc3)c2CN1c1ccccc1	6.7	-4.4%[87.6 µM]	7.9%[87.6 µM]	39.8µM*
Cc1nn2c(c1-c1ccccc1N1CCCC1)N(C(=O)C1CCOCC1)CCC2	8.4	1.6%[87.6 µM]	?	28.2µM*
CC(=O)c1cccc(NC(=O)COc2c(C)[nH]ccc2=O)c1	.	.	.	i
CCC(C)NC(=O)Cn1cccc1-c1nc(-c2cccc(Cl)c2)no1 (centres undefined)	.	.	.	i
COc1cccc(CNC(=O)c2cc3c(N4CCCC4)nc(C)cn3n2)c1	-15.7	1.4%	-7.2%	i
SMILES	IP6K1 inh	SNCA viab count	SNCA expr inh	KDM5B inh
Cc1ccc(CNC(=O)NCC2Cn3cccc3CN2C)cc1 (centres undefined)	-11.5	3.3%	-17.9%	?
COCCNC(=O)c1ccc2c(c1)N(C)C(CC(=O)N1CCNC(=O)C1)CO2 (centres undefined)	12.4	12.7%	-15.0%	28.2µM*
O=C(O)C1CN(c2nccc(N3CCC(O)CC3)n2)CCN1 (centres undefined)	2.8	-3.7%	?	?
CNC(=O)c1cc(C2CC2)nc2c1c(C1CCN(C(=O)c3cccc(Cl)c3)C1)nn2C (centres undefined)	15.0	.	.	.
CNC(=O)c1cccn2nccc12	3.5	0.9%[87.6 µM]	-14.1%[87.6 µM]	31.6µM*
Cc1oc(-c2ccccc2)nc1C(=O)NCc1ccc(F)cc1	.	.	.	i
O=C(C1CCC(=O)N(C2CCCC2)C1)N1CCN(c2nccs2)CC1 (centres undefined)	-12.2	-0.1%	3.0%	i
COc1ccc(OC)c(CN2CCN(C(=O)c3cn(C)nc3-c3ccc4c(c3)OCCCO4)CC2)c1	.	.	.	i
CCOc1ccccc1CNC(=O)c1c(C)noc1-c1ccc2c(c1)OCO2	2.3	19.2%	-8.0%	28.2µM*
CCN1CCN(C(=O)c2ccc(-c3nnc4ccc(NC(=O)C5CC5)cn34)cc2)CC1	-7.5	9.3%	4.5%	28.2µM*
Cc1cc(C(=O)N2CCN(c3ccnc4ccnn34)CC2)ccc1Cl	-7.9	-5.0%	1.7%	.
COc1ccc2c(c1)CN(CC=C(C)C)C(=O)CCN2CC(O)Cc1ccccc1 (centres undefined)	-15.5	.	.	.
Cn1ncc2c(C(=O)NCc3ccc(F)c(F)c3)cc(C(C)(C)C)nc21	2.9	-4.7%[12.5 µM]	?	.
CN1Cc2cccn2CC1CNC(=O)c1ccco1 (centres undefined)	-2.5	11.1%	5.3%	28.2µM*
O=C(NCc1ccc(F)cc1)C1CCCN(Cc2cccc(-c3cccs3)c2)C1 (centres undefined)	-4.9	-9.4%	-23.2%	.
Cc1cc(C)cc(NC(=O)CN(C)S(=O)(=O)c2ccc3[nH]c4c(c3c2)CCCC4)c1	15.6	-17.1%	?	?
Cc1ccc(C(=O)N2CCN(c3nnc4ccccn34)CC2)cc1C	12.0	-1.6%	45.1%	25.1µM*
COCc1ccc2c(c1)c(OC(C)(C)C(=O)NCC1CC1)nn2Cc1ccccc1	10.3	-8.3%[87.6 µM]	-26.9%[87.6 µM]	31.6µM*
CCn1nccc1C(=O)N1CCC(Nc2nccnc2OC)CC1	-0.5	6.1%	-16.3%	28.2µM*
COCCCN(CCOC)Cc1ccccc1	.	.	.	i
Cc1ccc(F)cc1S(=O)(=O)N[C@@H]1CN(c2ncccn2)C[C@H]1CN(C)C	23.2	16.9%	13.9%	25.1µM*
O=C1NCc2cc(-c3cc4c(ccn4Cc4ccncc4)c(N4CCOCC4)n3)ccc21	23.0	10.7%[87.6 µM]	84.7%[87.6 µM]	31.6µM*
CC1(C(=O)NCC2CC2)CCc2cnc(NCc3ccccc3)nc21 (centres undefined)	5.1	-6.0%[87.6 µM]	?	39.8µM*
N#Cc1ccc(CN2CCCC3(COc4ccccc4C(=O)N3)C2)cc1 (centres undefined)	16.6	1.9%	?	35.5µM*
COc1cc(-c2nc3cnccn3c2Nc2ccc(C(C)C)cc2)ccc1O	-9.8	?	17.4%	?
CC(=O)Nc1ccc2nnc(-c3ccc(C(=O)N4CCCCCC4)cc3)n2c1	-5.6	-7.5%	1.7%	14.1µM*
COc1ccc(C(=O)c2ccccc2)c(OCc2ccccc2C#N)c1	.	.	.	i
O=C(c1cc(F)ccc1F)N1CCCC(c2nn[nH]n2)C1 (centres undefined)	-11.1	1.2%	-7.8%	i
Cn1c(=O)n(-c2ccc3c(c2)OCO3)c2nc(-c3ccc(Cl)cc3)nc(C(N)=O)c21	13.9	1.0%	31.6µM*	?

Screens deposited in PubChem by National Center for Advancing Translational Sciences (NCATS).
